Assay outcomes deposited in PubChem BioAssay by National Center for Advancing Translational Sciences (NCATS).
This is one part of a sample in which hits are shown more often than they occur.
KDM5B inh – KDM5B demethylase inhibition; Q9UGL1; KDM5B demethylase, FDH-coupled NADH fluorescence (FDH is formaldehyde dehydrogenase); Potency, µM (highest dose often 57.7 µM), usual class: inhibitors; actives 2.6% (n = 220,000); AID 1347165; active means well fitted inhibition curve with a large enough effect; further: 0% is about no effect; nearly all actives have a fitted effect of over 70% in size
Target sequence (Q9UGL1 whole entry, looked up): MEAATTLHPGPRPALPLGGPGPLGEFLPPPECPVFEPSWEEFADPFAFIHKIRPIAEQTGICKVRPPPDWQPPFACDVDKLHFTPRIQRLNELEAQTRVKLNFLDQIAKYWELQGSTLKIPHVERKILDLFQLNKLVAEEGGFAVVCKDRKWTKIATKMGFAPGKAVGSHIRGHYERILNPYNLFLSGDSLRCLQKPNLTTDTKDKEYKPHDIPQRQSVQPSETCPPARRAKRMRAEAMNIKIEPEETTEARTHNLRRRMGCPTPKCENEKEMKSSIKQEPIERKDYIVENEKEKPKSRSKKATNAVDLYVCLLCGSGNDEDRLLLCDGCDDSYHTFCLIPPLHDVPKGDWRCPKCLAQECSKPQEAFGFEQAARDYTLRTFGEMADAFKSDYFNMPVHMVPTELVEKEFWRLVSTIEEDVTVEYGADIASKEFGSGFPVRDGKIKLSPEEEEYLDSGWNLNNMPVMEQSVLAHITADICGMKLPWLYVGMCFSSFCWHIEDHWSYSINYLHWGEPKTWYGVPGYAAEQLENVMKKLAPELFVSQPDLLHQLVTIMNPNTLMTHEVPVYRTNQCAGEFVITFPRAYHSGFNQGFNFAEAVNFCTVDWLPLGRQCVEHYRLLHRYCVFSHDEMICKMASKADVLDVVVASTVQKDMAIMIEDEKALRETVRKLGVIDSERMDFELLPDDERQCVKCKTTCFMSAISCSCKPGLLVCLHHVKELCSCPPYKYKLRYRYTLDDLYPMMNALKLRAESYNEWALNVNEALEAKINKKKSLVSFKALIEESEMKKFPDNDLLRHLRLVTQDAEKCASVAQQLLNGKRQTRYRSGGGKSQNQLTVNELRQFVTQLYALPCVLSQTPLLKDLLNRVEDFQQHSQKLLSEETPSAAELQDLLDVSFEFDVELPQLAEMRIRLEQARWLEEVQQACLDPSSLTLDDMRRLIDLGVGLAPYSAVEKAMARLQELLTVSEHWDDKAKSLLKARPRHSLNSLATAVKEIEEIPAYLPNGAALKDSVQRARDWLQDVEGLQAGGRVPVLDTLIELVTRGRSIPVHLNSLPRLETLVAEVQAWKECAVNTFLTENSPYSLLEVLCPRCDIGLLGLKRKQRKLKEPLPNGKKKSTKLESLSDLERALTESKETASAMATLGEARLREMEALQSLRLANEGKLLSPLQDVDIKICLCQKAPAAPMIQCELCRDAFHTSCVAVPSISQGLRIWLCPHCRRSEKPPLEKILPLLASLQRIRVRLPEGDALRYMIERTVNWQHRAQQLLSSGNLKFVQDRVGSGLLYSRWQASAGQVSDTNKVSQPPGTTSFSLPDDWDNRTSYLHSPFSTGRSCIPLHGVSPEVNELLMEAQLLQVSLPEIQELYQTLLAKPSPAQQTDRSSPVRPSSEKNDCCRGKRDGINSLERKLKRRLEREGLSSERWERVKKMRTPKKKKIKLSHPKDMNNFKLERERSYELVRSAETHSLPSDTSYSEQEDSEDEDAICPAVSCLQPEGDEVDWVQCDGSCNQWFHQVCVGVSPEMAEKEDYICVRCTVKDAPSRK
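Compound dilutions met 200 nM (final) KDM5BΔAP for 10 min at room temperature before substrate addition. The substrate mix held 12.5 µM H3K4me3 with cofactors 25 µM α-ketoglutarate and 50 µM Fe²⁺. NADH signal gain over 30 min defined activity.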
* = called active by the depositor; i = inactive. Potency means the concentration at half of the fitted maximal effect.

SMILES	KDM5B inh
CCOc1ccc(C(=O)N2CCC3(CC2)N=C(c2ccc(C)cc2)NO3)cc1	i
O=Cc1ccc(-c2ccc(F)cc2)cc1	89.1µM*
Cc1cccc(-c2cc(C(=O)O)c3cccc(Cl)c3n2)c1	i
COc1ccc(OC)c(CNC(=O)c2cnc(N(C)C)nc2)c1	i
CCc1cnc(C)nc1N1CCC(Oc2ccccc2OC)(C(=O)O)CC1	i
CCN(CC)S(=O)(=O)c1ccc(N2CCCC2)c(NC(=O)Cc2ccccc2C)c1	i
Cn1nc(C2CCCN(C(=O)c3cccnc3)C2)n(-c2ccccc2)c1=O (stereo not given)	i
COCc1nnc2n1CCC(NC(=O)c1ccc3cc[nH]c3c1)CC2 (stereo not given)	28.2µM*
COc1ccc2cc(C(=O)N3CCC(C(=O)N4CCCC4)CC3)[nH]c2c1	i
CCCC(=O)Nc1nnc(Cc2ccc(OC)c(OC)c2)s1	i
O=C(NCc1ccc2c(c1)OCO2)C1NCCc2[nH]cnc21 (stereo not given)	i
O=C(NCC(=O)N1CCC(Cc2ccccc2)CC1)c1ccc(Cl)cc1	i
NC(=O)CN1CCC(C(=O)NCCCn2ncc3ccccc32)CC1	i
Cc1cc(C(=O)CCC(=O)O)c(C)s1	i
Nc1ncccc1CN1CCc2c(n(Cc3ccccc3)n(-c3ccccc3)c2=O)C1	i
Cc1nc(-c2cccs2)c(CC(=O)NC(C)c2cccc3ccccc23)s1 (stereo not given)	i
CNC(=O)[C@@H](c1ccccc1F)N1CCC[C@H]1C(=O)NCc1cccnc1	i
O=C(Cc1coc2cc3c(cc12)CCC3)NC1CCSc2c(F)cccc21 (stereo not given)	i
COc1cc(-c2onc(C)c2C(=O)NC2Cc3ccccc3C2)cc(OC)c1OC	31.6µM*
COc1cccc(NC(=O)N2CCOc3ccc(Cl)cc32)c1	i
COc1ccc(/C=C/C(=O)Nc2cnc3ccccc3c2)cc1OC	i
O=C(Nc1cccn2nc(C3CCC3)nc12)c1ccc(F)cc1Cl	i
CCOc1ccc(-n2c(SCC(=O)N(C)c3ccc(F)cc3)nc3[nH]ncc3c2=O)cc1	i
C=CCN1C(=O)COc2ccc(NC(=O)c3cc(=O)c4cc(Cl)ccc4o3)cc21	i
OCc1cc2ccc(Br)cc2[nH]1	i
SMILES	KDM5B inh
O=C(N[C@H]1CCOC[C@H]1C1CCOCC1)c1ccoc1	i
Cc1cccc(-n2nnnc2C2(Nc3ccccc3C)CCCC2)c1	i
COc1ccc2[nH]c3c(c2c1)CCNC31CCN(Cc2ccc(F)cc2F)CC1	11.2µM*
S=c1sc2c(s1)SCCCS2	i
Cc1ccc(C(=O)NCc2nnc3cc(-c4nc(C(C)C)no4)ccn23)cc1F	7.08µM*
O=C(NCCC1=CCCCC1)c1cccnc1N1CC2CC(C1)[C@H]1CCCC(=O)N1C2 (stereo not given in full)	28.2µM*
CCOc1ccc(-c2cc(=O)c3ccccc3o2)cc1	i
COc1ccc(-c2cn3cc(C(=O)N4CCCC4)nc3c(=O)n2CC2CC2)c(F)c1	i
COc1ccc(-c2cc(N3CCC(NC(=O)c4ccc(Br)cc4)C3)n[nH]2)cc1 (stereo not given)	11.2µM*
COc1ccc(C(=O)Nc2ccccc2N2CCCCC2)cc1S(=O)(=O)NC(C)C	i
O=C(NCC1CC1)c1cccc(OC2CN(C3CCN(Cc4ccccc4)CC3)C2)c1	i
COc1ccc(-c2ccc3nnc(CNC(=O)c4sccc4C)n3n2)cc1	31.6µM*
COc1ccc(-c2nnc3sc(-c4ccccc4C)nn23)cc1OC	i
COc1ccc(-c2ccnc(N[C@H]3CO[C@H]4[C@@H]3OC[C@@H]4NC(=O)CCCC(=O)O)n2)cc1	31.6µM*
CCOc1cccc2cc(-c3nnc(Nc4ccc(F)c(Cl)c4)s3)c(=O)oc12	i
O=C(NCC1(c2ccccc2)CC1)c1n[nH]c(=O)c2ccccc12	i
O=C([C@H]1CCC[C@@H](O)C1)N1CCN(C2Cc3ccccc3C2)CC1	i
COc1ccccc1CN(C)C(=O)CCn1ccc2ccccc21	i
c1ccc2cc(OCCSc3nc4ccccc4o3)ccc2c1	i
O=C(COCC(=O)N(c1ccccc1)c1ccccc1)Nc1ccccc1	i
COc1ccc(OC)c(NC(=O)COc2ccc(C(C)C)cc2-n2cnnc2)c1	i
COc1cccc(/C=N/NC(=O)c2cnccn2)c1OC	i
Cn1nc(-c2ccccc2F)c2cc(C(=O)N3CCOCC3)sc21	i
O=C(c1ccncc1)N1CCC2(CC1)N=C(c1ccc(Cl)cc1)NO2	i
O=C(NCc1ccc(C(=O)N2CCCC2)cc1)C1CCCCC1	i
SMILES	KDM5B inh
CN(Cc1nc(-c2ccccc2)no1)CC1(O)CNCCOC1 (stereo not given)	i
O=C(Nc1nc2ccccc2s1)c1noc2c1CSc1ccccc1-2	i
O=C(Nc1ccc(Cl)cc1)c1nc2c(o1)CCN(Cc1ccccc1)CC2	31.6µM*
Cc1ccc(C(=O)NCc2ccc(N3CCN(C)CC3)nc2)o1	i
CCCC(=O)N1CCN(CCNc2cc(=O)oc3ccccc23)CC1	i
CCn1c(CNC(C)c2ccc(F)c(F)c2)nc2cc(S(=O)(=O)N3CCOCC3)ccc21 (stereo not given)	i
